40 compounds from PubChem BioAssay (NCI) can be followed below.

The structures appear in SMILES notation. Compounds without any hit were thinned out: in the full panel of roughly 83,000, 20% have a hit.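 Each cell line was grown in a 96-well plate and treated with one concentration of compound for 48 hours. Values below 10 were considered active.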 Values without a mark were called inactive. The source made the active and inactive calls.

This test deals with TK-10 renal. Briefly: NCI-60 one-dose screen, 48 h (100 = growth as untreated, 0 = no growth, -100 = all killed). As to conditions: 10 µM unless noted. How it is done: Growth inhibition of the TK-10 human tumor cell line is measured as a screen for anti-cancer activity. Cells are grown in 96 well plates and exposed to the test compound for 48 hours. Compounds are tested at a single concentration, which is 10^-5 M for most compounds. The reported endpoint is percent growth (GI% or GIPRCNT), where numbers from 0 - 100% represent growth inhibition, and numbers from -100% - 0 represent cell death. For example, a value of 40 represents 60% growth inhibition. A value of 0 means no net growth occurred over the course of the experiment. A value of -40 indicates 40% of cells at the beginning of the experiment died by the end of the experiment. A value of -100 means all cells are dead at the end of the experiment.
NCI-60 Human Tumor Cell Lines Screen was performed using the standard one-dose NCI protocol, which is described in more detail at https://dtp.cancer.gov/discovery_development/nci-60/default.htm.
Compounds with GIPRCNT values below 10 were considered active. Activity score was based on GIPRCNT using the following formula: […]
Score is 0 for GIPRCNT values of 100 or above, 50 for GIPRCNT values of 0, and 100 for GIPRCNT values of -100.
In the case of `CC(=O)[C@@H]1CC[C@]2(C(=O)n3ccnc3)CC[C@]3(C)[C@H](CC[C@@H]4[C@@]5(C)Cc6c([nH]c7ccccc67)C(C)(C)[C@@H]5CC[C@]43C)[C@@H]12`, the growth was 102%.

Regarding `CCCCCOc1ccc(/C=N/Nc2cc(C)nc3ccc(Br)cc23)cc1`, the growth was 19.1%.

As for `Nc1c(Cl)cc([N+](=O)[O-])cc1Br`, the growth is 115%.

Turning to `CN(C)C(=O)c1cc2cnc(Nc3ccc(-c4csc5c(=O)cc(N6CCOCC6)oc45)cc3)nc2n1C1CCCC1`, the growth was -10% (active).

On to `COc1cc(-c2nc3occn3c2-c2ccnc(NCCNS(=O)(=O)c3ccc(Cl)cc3)n2)ccc1F`, for which the growth was 89%.

Take `CN1C(=O)N(C)C2NC(N/N=C/c3ccccc3)=NC21` (stereo not given): the growth is 100%.

`COc1ccc(-c2nc(SCC(C)C)nc(N/N=C(/C)c3ccc(OC)c(OC)c3)c2C#N)cc1`: the growth was 101%.

In the case of `Cc1ccc2[nH]c(=O)cc(-n3nncc3COc3ccc(C=O)cc3)c2c1`, the growth was 109%.

Turning to `CCCc1cc2c(cc1Br)OCO2`, the growth was 100%.

Turning to `Brc1ccc(C2CC(c3cccc(Nc4ccncc4)c3)=NN2c2ccccc2)cc1` (stereo not given), the growth is 94.4%.

As to `CC(=O)c1c(-c2ccc(OC(F)(F)F)cc2)nc2ccccn12`, the growth was 6.58% (active).

Turning to `O=C(O)c1cn(C2CC2)c2cc(N3CCN(C(=O)C[n+]4cccc5ccccc54)CC3)c(F)cc2c1=O`, the growth is 100%.

For the compound `NC(=S)N/N=C/c1ccc(OC(=O)COc2cc(Cl)c(Cl)cc2Cl)cn1`, the growth is 92.5%.

For `CN1CCN(C(=O)OCc2nc3c(N4CCOCC4)nc(-c4ccccc4)nc3n2C)CC1`, the growth was -70.1% (active).

Consider `Cc1cc2nc(-c3ccccc3)c(-c3ccccc3)nc2cc1C`, for which the growth is 125%.

Consider `NC(=S)N/N=C(/c1ccccc1)c1ccccc1N`, for which the growth is 103%.

As to `O=c1[nH]nc(-c2ccc(Cl)cc2)cc1Cc1cccc([N+](=O)[O-])c1`, the growth was 147%.

Regarding `COc1ccc(-c2cnnc3c(-c4cccc(C(F)(F)F)c4)cnn23)cc1`, the growth is 21%.

For the compound `Cc1ccc(-c2c(Br)c(OC(=O)CO[C@@H]3C[C@H](C)CC[C@H]3C(C)C)c(-c3ccc(C)cc3C)c(Br)c2OC(=O)CO[C@H]2C[C@@H](C)CC[C@@H]2C(C)C)c(C)c1`, the growth is 92.8%.

Regarding `CN(C)CCCn1c2c(c3ccc(-c4ccn[nH]4)cc3c1=O)C(=O)c1ccccc1-2`, the growth was 54.4%.

For the compound `CCCCCCCCCCCCCCCC(=O)OC[C@@]1(O)C[C@@]23CC[C@@H]4C(C)(C)CCC[C@@]4(C)[C@@H]2CC[C@H]1C3`, the growth was 100%.

For the compound `FC(F)(F)c1cccc(Nc2ccccc2)c1`, the growth was 94%.

On to `C=C1C(=O)O[C@H]2[C@H]1CC/C(COC(=O)CCCCCC(=O)OC/C1=C/CC[C@@]3(C)O[C@H]3[C@H]3OC(=O)C(=C)[C@@H]3CC1)=C\CC[C@@]1(C)O[C@@H]21`, for which the growth is 7.18% (active).

Turning to `O=C(Nc1ccc2ncnc(Nc3ccc(Oc4cccc(F)c4)c(Cl)c3)c2c1)c1ccc(CNCCO)cc1`, the growth is 57.1%.

`Clc1ccc(N2N=C(c3cccc(Nc4ccncc4)c3)CC2c2ccc(Br)cc2)cc1` (stereo not given): the growth was 62.3%.

As to `C=C(C)[C@@H]1CC[C@]2(C=O)CC[C@]3(C)[C@H](CC[C@@H]4[C@@]5(C)CCCNC(C)(C)[C@@H]5CC[C@]43C)[C@@H]12`, the growth was 88.2%.

Take `COc1cc2nc(-c3ccc(C(F)(F)F)cc3)cc(OCCCN3CCCCC3)c2cc1OC`: the growth is 105%.

As to `COc1ccc(CC(C)=C(c2ccc(OCCN(C)C)cc2)c2ccc(OCCN(C)C)cc2)cc1`, the growth was 99.6%.

As for `CC(C)(C)OC(=O)N1C/C(=C\c2ccoc2)C(=O)/C(=C/c2ccoc2)C1`, the growth was 94.8%.

In the case of `Cc1ccccc1C(c1ccccc1)c1ccccc1C`, the growth was 100%.

In the case of `COc1cc2nc(-c3ccc(C(F)(F)F)cc3)cc(OCCCN3CCC(O)CC3)c2cc1OC`, the growth is 85.7%.

Regarding `Cc1c([N+](=O)[O-])cc(C(C)(C)C)cc1[N+](=O)[O-]`, the growth is 102%.

For `CCCCCCCCCCCC(=O)C(CCCCCCCCCC)C(=O)Nc1ccccc1` (stereo not given), the growth is 95.1%.

In the case of `COc1ccc(-c2nc(SCCC(C)C)nc(N/N=C(/C)c3ccc(C)cc3)c2C#N)cc1`, the growth is 107%.

For `COc1ccc(C2CC(c3cccc(Nc4ccncc4)c3)=NN2c2cc(Cl)cc(Cl)c2)cc1` (stereo not given), the growth was 63.2%.

Take `O=C(CCN1CCCC1)Nc1ccc2c(NCc3ccc(F)cc3)c3ccccc3nc2c1`: the growth was -3.79% (active).

`O=C1Nc2c(ccc(Cl)c2Cl)/C1=C/c1ccccn1`: the growth was 120%.

For the compound `C=C1C(=O)O[C@H]2[C@H]1CC/C(COC(=O)/C=C/c1c[nH]c3ccccc13)=C\CC[C@@]1(C)O[C@@H]21`, the growth is -99.2% (active).

Regarding `CC(=O)c1c[nH]c2ccc(-c3ccnc(Nc4ccc(NC(=O)c5cccc(F)c5)c(CN5CCOCC5)c4)n3)cc12`, the growth was 1.22% (active).

On to `O=S(=O)(c1cccc(NC2=Nc3cccc4cccc2c34)c1)N1CCCC1`, for which the growth is 90.5%.
